We go through 22 compounds from PubChem BioAssay (EPA / NIEHS).

Records with an inconclusive call do not appear. Calls of active or inactive are those of the source. How the source made its calls, unless noted: active means hit-call score of the fitted dose curve at least 0.9, where 1 is the maximum; inactive means score below 0.9.

The nature of experiment [1]: CCTE_Shafer_MEA_dev_burst_rate: CCTE's Neural Network Formation Assay for Burst Rate, Shafer Lab (AID 2284042). The procedure, abridged: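 Developmental network assay measuring how 12-day exposure of rat cortical neuron cultures alters bursting on extracellular MEA recordings. Values are AUC of well-mean burst rate across four recording days, relative to DMSO vehicle.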

Experiment [2] is described as follows: CCTE_Shafer_MEA_dev_bursting_electrodes_number: CCTE's Neural Network Formation Assay for Number of Bursting Electrodes, Shafer Lab (AID 2284043; active means hit-call score of the fitted dose curve at least 0.9, where 1 is the maximum). How it is done: (§1) CCTE_Shafer_MEA_dev assay is conducted using Axion Biosystems 48 well microelectrode array (MEA) plates and Maestro recording system. Each well of the MEA plate contains a grid of 16 microelectrodes embedded in the culture surface. Electrically active cells, such as neurons, can be cultured over the electrodes, and electrical activity in these cells can be recorded extracellularly. The spontaneous firing of neurons is captured from each electrode on a microsecond timescale providing both temporally and spatially precise data. […] The CCTE_Shafer_MEA_dev assay uses primary cultures of rat cortical neurons. Recordings are made on days post-plating 5, 7, 9 and 12. As these cultures mature over time, neural networks develop functional activity and form cohesive networks in which electrical activity can be highly coordinated. CCTE_Shafer_MEA_dev_bursting_electrodes_number is 1 of 19 assay components of the CCTE_Shafer_MEA_dev assay. It measures the number of electrodes in a well with a burst rate of at least 1 burst (temporally-clustered group of action potential firing) every 2 minutes during a recording in a microelectrode array (MEA) using Axion Biosystems Maestro 768 channel amplifier with the AxIS adaptive spike detector. To collapse across multiple recordings made on days post-plating 5, 7, 9 and 12, the trapezoidal area-under-the-curve of the component is calculated.Data from the assay component CCTE_Shafer_MEA_dev_bursting_electrodes_number was analyzed into 1 assay endpoint. This assay endpoint, CCTE_Shafer_MEA_dev_bursting_electrodes_number, was analyzed in the negative analysis fitting direction relative to DMSO as the negative control and baseline of activity. Using a type of functional reporter, gain or loss-of-signal activity can be used to understand electrical activity.
(§2) On the day prior to culture, each well was coated thoroughly with 150 uL of 0.05% polyethyleneimine (PEI, Sigma Cat P3143) in 50 mM HEPES (Sigma Cat H7523) at a pH of 8. The plate was incubated at 37C for one hour. PEI was rinsed out with 500 uL of sterile water three times. Plates were stored at 4C until the day of culture. This culture was plated at a seeding density of 1.5 x 10^5 cells/well on a 48-well MEA plate, prepared as described above. Cells were administered via a 25 uL media/laminin ([…]; Sigma Cat L2020-1MG) drop directly onto the microelectrode array, as adding the cells with the laminin results in better attachment than pre-coating with laminin. After 2 hours, an additional 475 uL of cortical media was added and the cells returned to the incubator. Exposure starts at day 0 of plating and is continued over twelve days of network development until the experiment is terminated. Cells are fed with fresh medium on DIV 5 and 9, following the recordings on those days. The entire volume of media in the well is exchanged and any vehicle or compound treatment is renewed. Complete details are found in OP-NHEERL/ISTD/SBB/TJS/2015-03-r0 (available on request, email shafer.tim@epa.gov). Measurement of the electrical activity is non-invasive, and recordings can be made from the same plate over multiple different days of the culture. In cortical neurons, this allows for the measurement of extracellular action potentials over the period during which networks form in the MEA plate.

Experiment [3] can be described thus: CCTE_Shafer_MEA_dev_per_burst_interspike_interval: CCTE's Neural Network Formation Assay for Burst Interspike Interval, Shafer Lab (AID 2284044).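 Further: mean spike spacing inside bursts as AUC over recordings on days 5 7 9 12.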 Summed up:
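Neurons from rat cortex plated onto PEI-coated MEA wells with laminin […] at 1.5 x 10^5 cells/well, then treated from day 0. Media and compound fully replaced on DIV 5 and 9. Extracellular spontaneous firing recorded four times; interspike interval per burst summarised as AUC.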

Experiment [4] can be described thus: CCTE_Shafer_MEA_dev_burst_duration_mean: CCTE's Neural Network Formation Assay for Mean Burst Duration, Shafer Lab (AID 2284045).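 On AC50: curve fitted for loss meaning shorter burst duration than DMSO.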 The procedure, abridged:
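Mean single-electrode burst duration (first to last spike), averaged over bursting electrodes per well, then integrated as area-under-curve across recordings at days 5, 7, 9 and 12. Rat cortical cultures on MEAs, compound present from plating, refreshed at feeds.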

A short description of experiment [5]: CCTE_Shafer_MEA_dev_interburst_interval_mean: CCTE's Neural Network Formation Assay for Mean Interburst Interval, Shafer Lab (AID 2284046).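 Further: well-mean interburst interval of bursting electrodes as AUC over four recording days; curve fitted for decrease in interburst interval relative to DMSO.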 Summed up:
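Network formation assay in primary rat cortical cultures, exposed from DIV 0 to 12. Mean interburst interval per well, integrated as AUC over four recordings.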

Experiment [6] is described as follows: CCTE_Shafer_MEA_dev_inter_network_spike_interval_mean: CCTE's Neural Network Formation Assay for Mean Inter-network Spike Interval, Shafer Lab (AID 2284047). The procedure, abridged: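 Compound was given at plating to primary rat cortical neurons and renewed with full medium changes on DIV 5 and 9. Extracellular activity was recorded on days 5, 7, 9, 12; AUC values were fitted for loss relative to DMSO control.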

Experiment [7] can be described thus: CCTE_Shafer_MEA_dev_network_spike_number: CCTE's Neural Network Formation Assay for Number of Network Spikes, Shafer Lab (AID 2284048).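 Further: synchronized bursts across electrodes counted on days 5 7 9 12 and integrated as AUC.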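 On AC50: fit as a loss of signal meaning fewer network spikes than DMSO.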 Summed up:
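Number of network spikes (coordinated firing across electrodes) recorded on days 5, 7, 9 and 12 and summarised as area under the curve. Rat cortical cultures on MEA, continuous compound exposure with full medium/treatment exchange at DIV 5 and 9.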

The nature of experiment [8]: CCTE_Shafer_MEA_dev_network_spike_peak: CCTE's Neural Network Formation Assay for Mean Number of Electrodes in Network Spike, Shafer Lab (AID 2284049).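 On AC50: fitted for loss of signal meaning fewer electrodes in network spikes than DMSO.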 Summed up:
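Rat cortical primary culture, 1.5 x 10^5 cells/well, 48-well MEA (16 electrodes/well). Dosing day 0 through DIV 12, full media/compound exchange DIV 5, 9. AxIS adaptive spike detection; AUC over days 5/7/9/12; loss-of-signal vs DMSO.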

Experiment [9] can be described thus: CCTE_Shafer_MEA_dev_spike_duration_mean: CCTE's Neural Network Formation Assay for Mean Spike Duration, Shafer Lab (AID 2284051).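 Further: mean network spike duration pooled as area under curve over DIV 5 to 12 recordings.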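 On AC50: potency for a decrease in mean network spike duration versus DMSO.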 How it is done:
as §1, with “CCTE_Shafer_MEA_dev_spike_duration_mean” for “CCTE_Shafer_MEA_dev_bursting_electrodes_number”, “average duration” for “number”, “network spikes” for “electrodes in a well with a burst rate of at least 1 burst”, “groups” for “group”, “firing across multiple electrodes)” for “firing) every 2 minutes”, “CCTE_Shafer_MEA_dev_spike_duration_mean,” for “CCTE_Shafer_MEA_dev_bursting_electrodes_number,”
as §2

In another experiment the test system is DIO2 (gene 1734). Kind of experiment: CCTE_GLTED_hDIO2: CCTE's human Deiodinase 2 (DIO2) Inhibition Assay, Great Lakes Toxicology and Ecology Division (GLTED) Lab (AID 2284050; active means hit-call score of the fitted dose curve at least 0.9, where 1 is the maximum). The procedure, abridged:
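Readout: absorbance from Sandell-Kolthoff detection of free iodide released by human DIO2 during a 3 h incubation with chemical. Cell-free format, n=3; activity fitted relative to DMSO negative control.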

As for `CN1C(=O)CC[C@H]1c1cccnc1`, the compound was called inactive in experiment [1], in experiment [2], in [3], in [4], in [5] and in experiment [6]. Besides, the compound was classed as inactive in experiment [7], in [8] and in [9].
Regarding `Clc1ccccc1C(c1ccccc1)(c1ccccc1)n1ccnc1`, the result in [1], in [3], in experiment [4], in experiment [5], in [6] and in experiment [7] was inactive. Besides, the result in experiment [8] and in [9] was inactive.
On to `CCCCCCCCCCCCO`, for which, in the experiment with DIO2 (gene 1734), the outcome was inactive.
Regarding `CCCCCCCCCCCC[N+](C)(C)C`, in the experiment with DIO2 (gene 1734), the concentration at half-maximal activity (AC50) is 96.4 µM (active).
Same read-out and setting: as for `OC12N=C(c3ccccc3)SC1Cc1cc(Cl)ccc12` (configuration not stated), the figure is 72.5 µM (active).
The same measure, in the same setting: the figure for `CCCCCCCCOC(=O)c1cc(O)c(O)c(O)c1` is 143 µM (active).
Regarding `c1ccc2ccccc2c1`, the outcome in [1], in experiment [2], in experiment [3], in experiment [4], in experiment [5] and in experiment [6] was inactive. For the same compound, the compound was classed as inactive in [7], in experiment [8] and in [9].
In the case of `NCc1cccc(C2CCN(C(=O)c3ccc(C#Cc4ccccc4F)o3)CC2)c1`, the AC50 in the experiment on DIO2 (gene 1734) was 30.6 µM (active).
Consider `CC(C)(c1cc(Br)c(O)c(Br)c1)c1cc(Br)c(O)c(Br)c1`, for which the call in [1], in experiment [2], in experiment [3], in experiment [4], in experiment [5] and in experiment [6] was inactive. Moreover, the compound was called inactive in experiment [7], in experiment [8] and in experiment [9]. For the same compound, in the experiment on DIO2 (gene 1734), the concentration at half-maximal activity (AC50) is 48.6 µM (active).
On to `CCN(CC)C(=O)c1cc(S(=O)(=O)Cc2ccccc2)c(N2CCC(c3ccccc3)CC2)cc1N(CC)CCN(C)C`, for which the AC50 with DIO2 (gene 1734) is 37 µM (active).
On the same count and under the same terms, as for `CN(C)c1ccc(C(=C2C=CC(=[N+](C)C)C=C2)c2ccc(N(C)C)cc2)cc1`, the figure is 134 µM (active).
On to `CN1C(=O)N(c2ccccc2Br)Cc2cnc(Nc3ccc4c(c3)OCC(CO)O4)nc21` (configuration not stated), for which the compound was classed as inactive in the experiment with DIO2 (gene 1734).
As for `CC(C)(C)c1csc(-c2cc3cc(OCc4ccccc4CC(=O)O)ccc3o2)n1`, the concentration at half-maximal activity (AC50) in the experiment on DIO2 (gene 1734) is 120 µM (active).
The same measure, in the same setting: as for `CC(C)(C)c1cc(/C=C2\SC(N)=NC2=O)cc(C(C)(C)C)c1O`, the figure is 30.3 µM (active).
The same measure, in the same setting: as for `CN(C)C(=O)C1(N2CCCCC2)CCN(CC[C@@]2(c3ccc(Cl)c(Cl)c3)CN(C(=O)c3ccccc3)CCO2)CC1`, the figure is 73.9 µM (active).
Consider `NC(=O)c1nc(-c2cccc(-c3cc(F)ccc3OCC(F)(F)C(F)(F)F)c2)n[nH]1`, for which the AC50 in the experiment on DIO2 (gene 1734) is 100 µM (active).
Still for that read-out and setting: as for `O=CCCCC=O`, the figure is 91.3 µM (active).
For `CC/C(=C(/CC)c1ccc(O)cc1)c1ccc(O)cc1`, the result in experiment [1], in [3], in experiment [4], in experiment [5] and in experiment [6] was inactive. The AC50 is 9.74 µM (active) in experiment [2], 0.077 µM (active) in [7], 11.3 µM (active) in experiment [8] and 15 µM (active) in [9].
Take `CN(C[C@@H](CC[N+]12CCC(C3CCCCC3)(CC1)CC2)c1ccc(Cl)c(Cl)c1)C(=O)c1cc(C(F)(F)F)cc(C(F)(F)F)c1`: the half-maximal activity concentration (AC50) in the experiment on DIO2 (gene 1734) was 37.8 µM (active).
For the compound `Oc1ccccc1`, the compound was called inactive in experiment [1], in [3], in [5], in experiment [6], in experiment [7] and in experiment [8]. The result in experiment [9] was inactive. Further, the AC50 in [4] is 6.18 µM (active).
On to `O=C1O[C@H]([C@@H](O)CO)C(O)=C1O`, for which the result in experiment [1], in experiment [2], in experiment [3], in experiment [4], in experiment [5] and in experiment [6] was inactive. Further, the result in [7], in experiment [8] and in experiment [9] was inactive.
Consider `CCOC(=O)O[C@H](C)OC(=O)c1ccc2c(c1)cc(C(=O)NC1CCN(C(C)C)CC1)n2Cc1cc(-c2ccc(Cl)s2)on1`, for which, in the experiment on DIO2 (gene 1734), the AC50 is 45.2 µM (active).
